This excerpt belongs to a sample that is enriched for hits.
BL2 CD40 inh: inhibitors of CD40-induced NF-kB signaling, primary screen, BL2 cells, luciferase reporter, single point; CD40L-induced, 4 h; 83,000 compounds, 0.94% hits; inhibition, % at 10 µM; AID 1053188, 2014;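 active = mean inhibition of at least 50% with a set share of replicates also reaching that level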
Hits are given with their value; 0 = inactive; [ ] = remark or other dose.

SMILES	BL2 CD40 inh
NC(=O)C(CCCCN1CCCCC1)(c1ccccc1)c1ccccc1	0
Cc1ccccc1-c1ccc(C2[C@@H]3CN(C(=O)Nc4ccc(F)cc4)C[C@H]2N3)cc1 (stereo partly drawn)	0
c1ccc(-c2nccc(-c3ccco3)n2)nc1	0
CN(C)C(=O)c1cccc(-c2ccc(C3[C@@H]4CN(S(=O)(=O)c5cccc(Cl)c5)C[C@H]3N4)cc2)c1 (stereo partly drawn)	0
CC(C)NC(=O)NCC[C@@H]1CC[C@@H](NS(=O)(=O)c2ccc(Oc3ccccc3)cc2)[C@@H](CO)O1	0
CCOC(=O)c1c(-c2ccc(C)o2)csc1NC(=O)CN1CCN(CC)CC1	0
COc1ccc2c3c(n(C)c2c1)[C@@H](CO)N(S(C)(=O)=O)CC31CCN(C(=O)Nc2cccc(F)c2)CC1	0
COc1ccccc1C(=O)N1C[C@@H]2[C@H](c3ccccc31)[C@@H](CO)N2Cc1ccc(F)cc1	0
N#C[C@H]1[C@@H](c2ccccc2-c2ccccc2F)[C@H](CO)N1C(=O)c1ccccn1	0
C[C@@H]1CN(C)C(=O)Cc2cc(N)ccc2O[C@@H]1CN(C)C	0
CC(C)N(Cc1ccccc1)C(=O)COC(=O)c1cnc(Cl)c(Cl)c1	61.1
CN1CCN(C(=O)C[C@@H]2C[C@@H]3c4cc(NC(=O)C5CCC5)ccc4O[C@@H]3[C@@H](CO)O2)CC1	0
CC(C)NC(=O)Nc1cccc2c1O[C@@H](CN(C)C(=O)OC(C)(C)C)[C@@H](C)CN(C)C2=O	0
O=C(C1CCCC1)N1C[C@H]2[C@@H](c3ccccc31)[C@H](CO)N2C(=O)Nc1cccc(F)c1	0
CO[C@H](CN(C)Cc1nccs1)[C@H](C)CN([C@@H](C)CO)S(=O)(=O)c1ccc(F)cc1	0
CCc1nnc(NC(=O)c2cc3c(s2)CCCCC3)s1	0
C[C@H](C(=O)N(C)C[C@@H]1OCc2ccccc2-c2ccccc2C(=O)N([C@H](C)CO)C[C@@H]1C)c1ccccc1	0
COc1cccc(/C=N/NC(=O)N/N=C/c2cccc(OC)c2O)c1O	0
COc1ccc2oc(C(=O)NCC(c3ccco3)N(C)C)c(C)c2c1 (stereo not drawn)	0
COc1ccccc1-c1cnn2c(NCCc3ccccc3)cc(C)nc12	0
OC(COCCC12CC3CC(CC(C3)C1)C2)CN1CCCC1 (stereo not drawn)	0
C[C@H](CO)N1C[C@H](C)[C@H](CN(C)C(=O)c2ccncc2)OCc2ccccc2-c2ccccc2C1=O	0
[O-]C(=C(C(=S)Nc1cccc2ccccc12)[n+]1ccccc1)c1ccc2c(c1)OCCO2	55
COc1ccc(NC(=O)N(C)C[C@@H]2OCc3ccccc3-c3ccccc3C(=O)N([C@H](C)CO)C[C@H]2C)cc1	0
c1ccc2c(N3CCCC3)nc(-c3ccncc3)nc2c1	0
SMILES	BL2 CD40 inh
CC(=O)Nc1cc(-c2cccc(C(=O)N(C)C)c2)cn2c(-c3ccccc3)cnc12	0
COc1ccccc1C#Cc1ccc([C@@H]2[C@@H](C#N)N(C(=O)C3CCCCC3)[C@@H]2CO)cc1	0
CCC(=O)N1[C@H](CO)[C@H](c2ccc(C3=CCCC3)cc2)[C@@H]1CNC1CCCCC1	0
O=S(=O)(CC(CN1CCCC1)N1CCCC1)c1ccc2ccccc2c1 (stereo not drawn)	52
Cc1cccc(-c2ccc([C@@H]3[C@@H](CO)N4CCCCN(S(=O)(=O)c5ccccc5F)C[C@@H]34)cc2)c1	0
O=C(c1ccc(-c2ccc(Cl)cc2)o1)N1CCN(c2ccc([N+](=O)[O-])cc2Cl)CC1	49
Nc1nc2c(F)cccc2s1	0
COCC(=O)N1[C@H](CO)[C@@H](c2ccccc2)[C@@H]1CN(C)C(=O)c1ccccc1	0
CC(=O)Nc1cccc2c1O[C@@H](CN(C)S(C)(=O)=O)[C@@H](C)CN(C)C2=O	0
COC(=O)c1c(C(=O)OC)c(C)n(Cc2ccco2)c1C	0
O=C(NCC[C@@H]1CC[C@H](NS(=O)(=O)c2cccc(F)c2)[C@@H](CO)O1)C1CCCC1	0
N#C[C@H]1[C@H](c2ccc(C#Cc3ccccc3F)cc2)[C@@H](CO)N1C(=O)C1CCC1	62
O=C(c1ccccc1)N1C[C@@H]2[C@H](c3ccccc31)[C@@H](CO)N2C(=O)c1cccc(F)c1	0
COc1ccccc1S(=O)(=O)N[C@H]1CC[C@@H](CCn2cc(C3CCCC3)nn2)O[C@H]1CO	0
C[C@@H]1CN([C@H](C)CO)C(=O)c2c(c3ccccc3n2C)-c2ccccc2CO[C@@H]1CN(C)C(=O)Nc1ccnc(N2CCOCC2)c1	0
Cc1ccc(C)c(N(CC(=O)N(C)C)S(C)(=O)=O)c1	0
FC(F)(F)CN1C[C@@H]2C(c3ccccc3)[C@H](C1)N2CC(F)(F)F (stereo partly drawn)	0
CC(C)(C)n1nc(-c2cccc3ccccc23)c2c(N)ncnc21	0
C[C@@H](NC(=O)[C@@H]1[C@@H](CO)[C@@H]2Cn3c(ccc(-c4ccccc4)c3=O)[C@@H]2N1C)c1ccccc1	0
CCN(CC(=O)Nc1ccccc1C(F)(F)F)C(=O)Cc1sc(C)nc1-c1ccc(F)cc1	0
O=C(Cc1cccnc1)N1CC(=O)N2[C@H](CO)[C@H](c3ccc(C#CC4CCCC4)cc3)[C@H]2C1	0
O=C1CC(c2ccc3c(c2)OCO3)Sc2nc3ccccc3n21 (stereo not drawn)	60
COc1cccc(S(=O)(=O)N2CC[C@@H]3[C@@H](CO)Nc4ccc(C#Cc5ccccc5)cc4[C@@H]32)c1	0
C/C=C/c1ccc([C@@H]2[C@H](CO)N(C(=O)CC)[C@H]2CNC(=O)CC2CC2)cc1	0
Cn1nc(-c2ccccn2)nc2c(=O)n(C)c(=O)nc1-2	101
SMILES	BL2 CD40 inh
CC(C)[C@@H]1COCn2nncc2CC[C@H](Cc2ccc(-c3ccccc3)cc2)C(=O)N1	0
CCc1nc(SCc2ccc(C(=O)OC)o2)n[nH]1	0
C[C@H]1CN(C)C(=O)c2cc(N)ccc2O[C@H]1CN(C)C	0
COc1cccc(S(=O)(=O)N2CC[C@@H]3[C@H](CO)N(C)c4ccc(C#Cc5cccnc5)cc4[C@@H]32)c1	0
C[C@H]1CN([C@@H](C)CO)C(=O)CCCn2cc(nn2)CO[C@H]1CN(C)C(=O)Nc1ccc(-c2cccs2)cc1	0
O=C1C(=NO)CCc2ccccc21	35
COCC(=O)N1[C@H](CO)[C@@H](c2ccc(C3=CCCCC3)cc2)[C@@H]1C#N	0
CNC[C@H]1Oc2c(NS(C)(=O)=O)cccc2C(=O)N(C)C[C@@H]1C	0
COC(=O)c1ccc(CSc2nnnn2C)o1	0
Cc1cc(NCCCn2ccnc2)n2ncc(-c3ccccc3)c2n1	88.4
CN(C)C(=O)c1cccc(-c2ccc([C@H]3[C@H]4CN(C(=O)C5CCC5)CC(=O)N4[C@H]3CO)cc2)c1	0
O=C(C[C@H]1C[C@H]2c3cc(NS(=O)(=O)c4ccccc4)ccc3O[C@H]2[C@H](CO)O1)NC1CCCCC1	0
CC(/C=C1\SC(=O)N(CCCC(=O)O)C1=O)=C\c1ccccc1	47.5

Compound activity from PubChem.
